# TLR4 MyD88 comp: TLR4-MyD88 interaction inhibition in cells | O00206+Q99836 | HeLa CL3-4 TLR4/MyD88 BLA complementation, FRET ratio | inhibition, % at 8.4 µM | 200,000 tested, 0.18% active | AID 861; in the data active = inhibition above about 25%;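 also: 0% = vehicle and 100% = reference inhibitor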
# Neddyl block: blocks human cullin neddylation. 360,000 tested, 0.58% active. inhibition, % at 25 µM. TR-FRET cullin neddylation, biochemical; in the data active = inhibition above about 36%
# GC-B act: GC-B (human) receptor activation | P20594 | HEK293-GC-B cells, CNP EC30, cGMP TR-FRET; 0% at EC30 CNP, 100% saturating CNP | activation, % at 10 µM | 370,000 tested, 0.11% active | AID 1920062;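 active = activation at 10 µM reaching about 35% in either raw or pattern-adjusted values, limit read from the data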
# NOD2 RIPK2 PPI: blocks binding of human NOD2 to RIPK2; inhibition, % at 4.98 µM; 360,000 tested, 0.38% active; CHO BLA complementation NOD2-RIPK2, CCF4 ratio; O43353; in the data active = inhibition above about 21%;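 also: 0% = vehicle only and 100% = reference blocker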
# Target sequence (O43353 whole entry, looked up): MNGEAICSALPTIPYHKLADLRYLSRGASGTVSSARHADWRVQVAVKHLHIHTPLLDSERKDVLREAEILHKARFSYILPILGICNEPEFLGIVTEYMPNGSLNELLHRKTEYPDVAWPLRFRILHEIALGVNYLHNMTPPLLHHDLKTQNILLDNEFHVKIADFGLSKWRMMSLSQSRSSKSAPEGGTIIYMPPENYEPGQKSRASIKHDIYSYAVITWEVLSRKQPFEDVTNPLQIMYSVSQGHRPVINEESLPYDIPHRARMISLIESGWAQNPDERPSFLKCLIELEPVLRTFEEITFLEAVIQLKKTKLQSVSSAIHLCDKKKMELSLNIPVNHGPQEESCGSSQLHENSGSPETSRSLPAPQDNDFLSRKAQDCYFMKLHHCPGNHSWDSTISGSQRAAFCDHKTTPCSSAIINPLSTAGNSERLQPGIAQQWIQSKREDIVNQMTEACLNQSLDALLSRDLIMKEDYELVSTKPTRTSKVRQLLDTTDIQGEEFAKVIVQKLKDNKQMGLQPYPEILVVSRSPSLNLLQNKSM
# GC-A act: GC-A (human) enzyme activation; P16066; HEK293 GC-A cells, cGMP TR-FRET, EC30 ANP; 0% at EC30 ANP, 100% saturating ANP; activation, % at 10 µM; 370,000 tested, 0.14% active; AID 1671463; in the data active = activation above about 40%
# TLR9-MyD88 block: blocks human TLR9 binding to MyD88; Q9NR96+Q99836; CHO BLA complementation TLR9-MyD88, CCF4 FRET ratio; inhibition, % at 4.98 µM; 340,000 tested, 0.21% active; AID 504734;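 active = inhibition above the mean over all tested compounds plus 3 SD, cut at about 21% in these data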;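 also: 0% = DMSO only wells and 100% = clavulanate BLA inhibitor control wells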
# Neddyl inh conf: confirmation of human cullin neddylation inhibitors | shares compounds with Neddyl block | TR-FRET cullin neddylation biochemical assay | calls only at 25 µM | 1,800 tested, 13% active | AID 652217; in the data active = inhibition above about 40%;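 also: neddylation substrate is the cullin 1 ring ligase complex with SKP2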
# * marks the source's active call; other numbers are inactive results; i = inactive; . = no result given; + = active, no number. In the library only some 1.2% were active in any assay of this set; here they are far more common.
SMILES,TLR4 MyD88 comp,Neddyl block,GC-B act,NOD2 RIPK2 PPI,GC-A act,TLR9-MyD88 block,Neddyl inh conf
COc1cccc(OC)c1-c1nnc(-c2cn(C)c3ccccc23)o1,1,45*,3,-6,-3,-15,i
COc1ccc(S[C@]2(C(=O)N3CCOCC3)CC(=O)N(C(=O)/C=C/c3ccccc3)[C@@H]2c2ccc(OC)cc2)cc1,.,.,0,.,1,.,.
C=CCNc1ncnc2c1ncn2[C@H]1CN(Cc2cc(OC)c(OC)c(OC)c2)C[C@@H](CO)O1,.,5,6,-9,-2,.,.
COC(=O)CCC(=O)OC1(C)C(=O)C=C2C=C(C3CC3)N(c3cccc(C#N)c3)C=C2C1=O (configuration not stated),.,44*,1,-5,-3,-2,i
Cc1ncc(CC(=O)n2cc(C(=O)c3cc(F)ccc3O)cn2)s1,4,41*,-3,0,-3,2,i
COC(=O)[C@H](C(C)C)N1Cc2nnn(Cc3ccc(C)cc3)c2-c2ccccc2S1(=O)=O,.,.,4,.,1,.,.
COC(=O)c1sc2nc3c(cc2c1N)COC(C)(C)C3,6,52*,12,-10,16,5,+
Nc1ccccc1-n1cccc1,.,41*,3,-4,1,.,i
COc1ccc(Cc2nnc(SC)n2-c2ccc(F)cc2)cc1OC,.,2,.,5,.,.,.
COc1ccc2cc3cc(C(=O)N4CCN(C5CCCCC5)CC4)oc3nc2c1,.,.,.,0,.,2,.
Cc1cccc(C)c1NC(=O)CSc1nc(-c2ccco2)cc(C(F)(F)F)n1,-12,-13,0,0,57*,-3,.
O=C(Nc1cc2c3c(c1)C1CCCC1CN3CC1CCCC21)c1ccccc1 (configuration not stated),1,51*,-4,5,5,-6,i
Cc1cccc(NS(=O)(=O)c2cccs2)n1,-2,40*,8,-11,-2,9,i
COc1ccc(CNCC#CC2=CCCCC2)c(OC)c1,.,.,-2,.,-1,.,.
Cc1ccc(S(=O)(=O)n2ccc(-c3c(-c4ccc(F)cc4)noc3C)n2)cc1,.,.,-11,.,-18,.,.
Cc1ccc(S(=O)(=O)Nc2ccc(-c3cn4ccc(C)cc4n3)cc2)cc1,0,41*,-12,8,-6,11,i
COC(=O)C1=CN(c2cc(C)cc(C)c2)C=C(C(=O)OC)C1c1ccc(OC)c(O)c1,.,47*,3,-4,-9,-12,+
CCOc1ccc(C2=Nc3ccccc3C(c3ccc(N4CCOCC4)cc3)=NN2)cc1,-5,40*,-7,3,-1,-3,i
CCCN(CCC)CCNC(=O)c1cc2c(=O)n(C)c3ccccc3c2n1C,-15,44*,-1,-10,2,3,.
COc1ccc(/C=C/c2ccccc2)cc1[C@H]1[C@H]2C=CC[C@@H](C)[C@@H]2C(=O)N1Cc1ccccc1,.,30*,-1,0,-3,7,i
CCOc1cc(NC(=O)c2ccco2)c(OCC)cc1NC(=O)CCc1ccccc1OC,-2,41*,0,-5,2,-17,i
NC(=O)NCCC1=CCCCC1,-13,5,1,-7,0,1,.
CCOC(=O)C(=CNc1ccc(NC2=NCC(C)S2)cc1)C(=O)OCC (configuration not stated),1,45*,12,-14,6,-11,i
Cc1ccc(C)c(OCc2nnc(N)s2)c1,-11,-5,3,-4,3,2,.
Cc1nc2c(OCc3ccc(OC(F)F)cc3)cccn2c1N(C)C(=O)CCC1CCCC1,.,-4,5,-4,-2,.,.
SMILES,TLR4 MyD88 comp,Neddyl block,GC-B act,NOD2 RIPK2 PPI,GC-A act,TLR9-MyD88 block,Neddyl inh conf
CC(=O)c1ccc(-c2cnc3c(NC=O)cc(-c4ccc(C(=O)NC5CC5)cc4)cn23)cc1,.,48*,10,-9,9,.,i
O=S(=O)(Nc1nc2ccccc2nc1Nc1ccc2c(c1)OCO2)c1ccc(F)cc1,6,38*,2,2,1,6,i
CCCCNc1c(-c2ccc(SC3CCCCC3)cc2)nc2ccccn12,.,.,-3,6,10,0,.
CC1=C(C(=O)N(C)C)CC(CC(=O)NCc2ccco2)C(=O)N1Cc1ccccc1 (configuration not stated),.,0,-4,-7,-2,-1,.
CCCCCCCCN1C(=O)[C@@H](CC(=O)N2CCN(C(=O)OCC)CC2)C[C@@]2(C(=O)OC)C1=C[C@H](COCc1ccccc1)O[C@@H]2C,.,.,8,.,0,.,.
N#Cc1nc(-c2ccccc2F)oc1NCCc1ccccn1,.,39*,1,-13,-5,-9,i
COc1ccc(OCC(C)CN2CCC(C(O)(c3ccccc3)c3ccccc3)CC2)cc1 (configuration not stated),.,.,-11,.,-11,.,.
COc1ccc(C(=O)Nc2ccc(NC(=O)c3cccs3)cc2)cc1Cl,10,40*,-5,-11,2,1,i
CC(C)C1Oc2cc3oc(=O)ccc3cc2C1=O (configuration not stated),1,46*,-3,9,-3,-4,i
COCCn1c(=N)c(S(=O)(=O)c2ccc(F)cc2)cc2c(=O)n3ccccc3nc21,.,55*,3,1,6,-1,i
O=C1C2C(C(=O)N1/N=C/c1ccc([N+](=O)[O-])o1)C1C=CC2C12CC2 (configuration not stated),13,20,2,-7,1,3,.
CC(C)NC(=O)C1(C#N)C=C1c1ccccc1 (configuration not stated),.,-6,-7,-12,1,.,.
Nc1ccc(-c2cc3ccccc3c(=O)o2)cc1,.,46*,-6,9,5,10,i
CCc1cc2c(nc1CC)CCCN2S(=O)(=O)c1ccccc1,.,.,-6,.,-4,.,.
Cc1ccccc1NC(=O)N(C)[C@H]1C[C@H]2c3[nH]c4c(-c5ccccc5)cccc4c3CCN2C[C@H]1[C@H](C)O,.,.,-5,.,-2,.,.
COc1cccc(C(=O)NCC(=O)OCC(=O)C(C)(C)C)c1,-5,9,0,1,-2,-10,.
CC(NC(=O)/C(C#N)=C/c1ccc(Cl)c([N+](=O)[O-])c1)c1ccccc1 (configuration not stated),12,.,0,.,55*,.,.
O=C(NCCN1CCC(Cc2ccccc2)CC1)C1CCCN(S(=O)(=O)c2ccc(Cl)s2)C1 (configuration not stated),.,.,-18,.,-13,.,.
COC(=O)Cc1c(C)c2ccc(OC3CCCCC3=O)c(C)c2oc1=O (configuration not stated),.,.,-2,-11,3,0,.
FC(F)C(F)(F)Oc1cccc(Nc2nccn3c(-c4cccc5ccccc45)cnc23)c1,.,47*,0,-12,-6,.,i
C#CCN1CC(N(C)CCOC(=O)CC2C=CCC2)CS1(=O)=O (configuration not stated),.,.,5,.,2,.,.
COc1cc(/C=C/C(=O)NC(C)CCc2ccccc2)cc(OC)c1OC (configuration not stated),-15,40*,-3,-6,2,-20,i
COc1ccc(C(C#N)=Cc2cc(OC)c(OC)c(OC)c2)cc1,.,.,-15,.,-10,.,.
